Assay results from PubChem BioAssay (EPA / NIEHS).
Several values for one entry are separate records, joined by “and”; a condition that tells them apart may be missing. Equal values may be shown once. Inconclusive results are not listed. Activity calls are given as the source filed them. Rule for the calls, unless noted: active = hit-call score of the fitted dose curve at least 0.9, where 1 is the maximum; inconclusive = response in the unintended direction; inactive = score below 0.9.

Experiments:
[1] = Tanguay_ZF_120hpf_CFIN_legacy: (Legacy) Oregon State University Tanguay Lab 120 Hour Post-fertilization zebrafish Assay for Caudal Fin Malformation (AID 2283649)
Outline: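 Dechorionated 5D wild-type zebrafish, static exposure 6–120 hpf, 28C, sealed and dark, 0.64% v/v DMSO final. Binary fin-malformation call at 120 hpf, brightfield; gain of signal vs DMSO baseline.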

[2] = Tanguay_ZF_120hpf_PIG_legacy: (Legacy) Oregon State University Tanguay Lab 120 Hour Post-fertilization zebrafish Assay for Pigmentation Malformation (AID 2283650)
Outline: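 Brightfield scoring of pigmentation malformation at 120 hpf, recorded as binary present/absent per larva. Exposure: dechorionated 5D wild-type embryos, one per well, static from 6 hpf at 28C, final DMSO 0.64% (vol/vol). Dead embryos not scored.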

[3] = Tanguay_ZF_120hpf_CIRC_legacy: (Legacy) Oregon State University Tanguay Lab 120 Hour Post-fertilization zebrafish Assay for Circulatory Malformation (AID 2283651)
Outline: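 Binary circulatory malformation call at 120 hpf by brightfield imaging of zebrafish larvae; chorion removed at 4 hpf, static exposure from 6 hpf in sealed dark plates at 28C, final DMSO 0.64%; non-mortality endpoints skipped if embryo died.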

[4] = Tanguay_ZF_120hpf_TRUN_legacy: (Legacy) Oregon State University Tanguay Lab 120 Hour Post-fertilization zebrafish Assay for Truncated Body (AID 2283655)
Outline: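 Whole-embryo zebrafish screen: dechorionated 5D embryos, static exposure 6–120 hpf, 28C, sealed foil-covered plates, 0.64% DMSO. Binary truncation call; gain of signal versus DMSO baseline.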

[5] = Tanguay_ZF_120hpf_NC_legacy: (Legacy) Oregon State University Tanguay Lab 120 Hour Post-fertilization zebrafish Assay for Notochord and Tail Malformation (AID 2283656)
Outline: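 Binary scoring of notochord distortion by brightfield microscopy; embryos dying were not scored. Wild-type Tropical 5D embryos, chorion removed, exposed singly and statically from 6 to 120 hpf, 28C, sealed, 0.64% DMSO.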

[6] = Tanguay_ZF_120hpf_TR_legacy: (Legacy) Oregon State University Tanguay Lab 120 Hour Post-fertilization zebrafish Assay for Touch Response (AID 2283667)
Outline: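 Binary touch-response call at 120 hpf, analysed as gain of signal versus DMSO baseline. Wild-type 5D larvae, static exposure at 28C, 0.64% DMSO final; 5uM trimethyltin chloride as positive control.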

[7] = CCTE_Padilla_ZF_144hpf_TERATOSCORE: (Legacy) CCTE's 144 Hour Post-fertilization zebrafish Assay Teratoscore, Padilla Lab (AID 2283679; active = hit-call score of the fitted dose curve at least 0.9, where 1 is the maximum; inactive = score below 0.9;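 for AC50: zebrafish embryos with chorions exposed by immersion from 6-8 hpf to 5 dpf with daily renewal; teratogenicity score from eye scoring of death hatching and malformations at 144 hpf; higher score means more developmental defects relative to DMSO baseline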)
Outline: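 Larvae scored by eye at 144 hpf for death, hatching and malformations after a day in clean Hanks'. Before that, daily-renewed exposure at 80 uM (0.4% DMSO, 26C) from roughly 6-8 hpf through 5 dpf, 4 embryos per chemical.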

[8] = Tanguay_ZF_120hpf_ActivityScore_legacy: (Legacy) Oregon State University Tanguay Lab 120 Hour Post-fertilization zebrafish Assay Score for Activity (AID 2283742);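 for AC50: dechorionated Tropical 5D wild-type zebrafish embryos held singly per well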
Outline: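 Dechorionated 5D embryos, one per well, static exposure 6–120 hpf, 28C, sealed and dark; final DMSO 0.64% (vol/vol). Brightfield binary scoring of mortality plus 18 endpoints; gain-of-signal fit versus DMSO baseline.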

[9] = Tanguay_ZF_120hpf_SWIM_legacy: (Legacy) Oregon State University Tanguay Lab 120 Hour Post-fertilization zebrafish Assay for Swim Bladder Malformation (AID 2283654);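 note: swim bladder malformation in each larva scored yes or no under brightfield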
Outline: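 Tropical 5D embryos dechorionated at 4 hpf; 1 embryo/well from 6 hpf; static, sealed, dark exposure at 28C until 120 hpf; final DMSO 0.64%; 5uM trimethyltin chloride positive control; swim bladder defect recorded yes/no; dead embryos not scored.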

[10] = system: Thyroperoxidase (TPO), gene 54314; assay: CCTE_Simmons_AUR_rTPO: CCTE's Amplex UltraRed Assay for Thyroperoxidase (TPO) Inhibition, Simmons Lab (AID 2283662);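 note: potency for loss of signal meaning inhibition of peroxidase activity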
Outline: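 Cell-free peroxidase activity assay using rat thyroid gland microsomes with excess H2O2 (300 uM) and 25 uM Amplex UltraRed. Compounds tested from 5 nM to 87.5 uM; fluorescence measured after 30 min at 37C, analysed relative to DMSO baseline.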

[11] = CCTE_Simmons_CellTiterGLO_HEK293T: Viability Assessment in CCTE's Assays for Thyroperoxidase (TPO) Inhibition, Simmons Lab (AID 2283665);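 for AC50: cells exposed to compound for 24 h before readout; actives reduce ATP signal below DMSO vehicle meaning cytotoxicity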
Outline: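 Luciferase-coupled ATP content after 24 h exposure gives viability; 8-point series from 5 nM to 87.5 uM final in 0.5% DMSO. Human HEK293T cells, 1% FBS medium, three biological replicates, dichlone positive control.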

[12] = STM_H9_OrnithineISnorm_perc: Stemina devTOX quickPredict H9 human embryonic stem cell (hESC)-based Assay for Ornithine (ORN) Metabolite Biomarker, Normalized (AID 2283712; active = hit-call score of the fitted dose curve at least 0.9, where 1 is the maximum; inactive = score below 0.9;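 note: ornithine released into spent medium during last day measured by mass spectrometry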)
Outline: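 Ornithine in spent medium from the last 24 h of a 72 h exposure, deproteinised and quantified by UPLC-HRMS against an isotope-labelled internal standard, expressed relative to 0.1% DMSO. Pluripotent H9 cells; compound refreshed every 24 h.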

[13] = STM_H9_CystineISnorm_perc: Stemina devTOX quickPredict H9 human embryonic stem cell (hESC)-based Assay for Cystine (CYSS) Metabolite Biomarker, Normalized (AID 2283713; active = hit-call score of the fitted dose curve at least 0.9, where 1 is the maximum; inactive = score below 0.9)
Outline: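 Cystine in spent media from the last 24 h of a 72 h H9 hESC exposure (daily re-dosing), measured by UPLC-HRMS. Values normalized to isotopic internal standard, then to 0.1% DMSO; viability via CellTiter-Fluor.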

[14] = STM_H9_OrnCyssISnorm_ratio: Stemina devTOX quickPredict H9 human embryonic stem cell (hESC)-based Assay for Ornithine (ORN):Cystine (CYSS) Ratio (AID 2283714)
Outline: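 UPLC-HRMS of spent media: ORN/CYSS ratio of internal-standard-normalized percentages, DMSO (0.1%) baseline. Pluripotent H9 hESCs, 72h exposure, daily re-dosing with fresh media; last 24h media collected.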

[15] = system: Thyroperoxidase (TPO), gene 445522; assay: CCTE_Simmons_GUA_TPO: CCTE's Guaiacol Assay for Thyroperoxidase (TPO) Inhibition, Simmons Lab (AID 2283750)
Outline: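 Porcine thyroid microsomes (25 ug) in 200mM potassium phosphate, preincubated 30 s at 37C with compound (8 concentrations, 5 nM–87.5 uM) and 35mM guaiacol; 1mM H2O2 starts reaction. Absorbance change at 450nm over first 80 s; loss of signal versus DMSO, three replicates.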

[16] = read-out: solute carrier (SLC22A6), SLC22A6 (gene 9356); assay: LTEA_HepaRG_SLC22A6: Life Technologies and Expression Analysis (LTEA) Assay for solute carrier (SLC22A6) using HepaRG (AID 2283653; active = hit-call score of the fitted dose curve at least 0.9, where 1 is the maximum; inactive = score below 0.9); settings: mRNA level, 48 h; actives raise or lower the signal
Outline: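 HepaRG, human liver line; 48 h chemical exposure; 8-pt half-log series from 100 uM in 0.5% DMSO, duplicate wells. Readout: TaqMan qRT-PCR of SLC22A6 mRNA, housekeeping-normalised; bidirectional curve fit vs DMSO baseline.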

[17] = read-out: solute carrier (SLC10A1), SLC10A1 (gene 6554); assay: LTEA_HepaRG_SLC10A1: Life Technologies and Expression Analysis (LTEA) Assay for solute carrier (SLC10A1) using HepaRG (AID 2283657; active = hit-call score of the fitted dose curve at least 0.9, where 1 is the maximum; inactive = score below 0.9); settings: mRNA level, 48 h; actives raise or lower the signal
Outline: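 HepaRG, 48 h exposure, 8-pt half-log curve from 100 uM in 0.5% DMSO, duplicates. Read-out: TaqMan qRT-PCR of SLC10A1 mRNA, normalized to three housekeeping genes. Gain/loss fit vs DMSO baseline.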

[18] = read-out: matrix metalloproteinase-1 (MMP1), MMP1 (gene 4312); assay: LTEA_HepaRG_MMP1: Life Technologies and Expression Analysis (LTEA) Assay for matrix metalloproteinase-1 (MMP1) using HepaRG (AID 2283658; active = hit-call score of the fitted dose curve at least 0.9, where 1 is the maximum; inactive = score below 0.9); settings: mRNA level, 48 h; actives raise or lower the signal
Outline: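 MMP1 transcript read by TaqMan qRT-PCR (Fluidigm array) after 48 h chemical exposure of HepaRG cells in serum-free induction medium. Eight-point half-log series, top 100 uM, 0.5% DMSO vehicle. Bidirectional curve fit against DMSO baseline.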

[19] = read-out: kallikrein-3 (KLK3), KLK3 (gene 354); assay: LTEA_HepaRG_KLK3: Life Technologies and Expression Analysis (LTEA) Assay for kallikrein-3 (KLK3) using HepaRG (AID 2283652; active = hit-call score of the fitted dose curve at least 0.9, where 1 is the maximum; inactive = score below 0.9); settings: mRNA level, 48 h; actives raise or lower the signal
Outline: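 KLK3 transcript levels were measured by TaqMan qRT-PCR with normalisation to three housekeeping genes. HepaRG cultures received chemicals for 48 h at up to 100 uM (half-log, 8 points, 0.5% DMSO vehicle), fitted in both directions against DMSO.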

Measured: AC50

CCC12COCN1COC2
inactive: [1] | [2] | [3] | [4] | [5] | [6] | [7] | [8]

c1ccc(C2CO2)cc1 (stereo unspecified)
inactive: [1] | [2] | [3] | [9] | [4] | [5] | [6] | [8]

Cc1ccc(N)cc1
active: [10] 0.0844 µM | [12] 61.2 µM | [13] 23.1 µM | [14] 30.4 µM
inactive: [1] | [2] | [3] | [9] | [4] | [5] | [11] | [6] | [8]

Clc1ccc(C(c2ccc(Cl)cc2)C(Cl)(Cl)Cl)cc1
active: [7] 3.44 µM
inactive: [1] | [2] | [3] | [9] | [4] | [5] | [12] | [13] | [8]

COP(=S)(OC)SCN1C(=O)c2ccccc2C1=O
active: [10] 12.9 µM | [11] 43.8 µM | [7] 52.6 µM
inactive: [1] | [2] | [3] | [4] | [5] | [8] | [15]

Nc1ccc([N+](=O)[O-])cc1
inactive: [1] | [2] | [3] | [9] | [4] | [5] | [8]

Nc1cc(Cl)cc(C(=O)O)c1Cl
inactive: [1] | [2] | [3] | [9] | [4] | [5] | [11] | [7] | [8]
active: [10] 24.2 µM

CCCSC(=O)N(CCC)CCC
inactive: [1] | [2] | [3] | [9] | [4] | [5] | [8]

CCCCCOC(=O)c1ccccc1C(=O)OCCCCC
active: [7] 4.55 µM | [13] 19.8 µM | [14] 21.9 µM
inactive: [2] | [3] | [9] | [4] | [5] | [12] | [8]

Cc1cc(N=Nc2ccccc2C)ccc1N
active: [4] 48.2 µM | [10] 9.17 µM | [11] 18.9 µM | [6] 29.8 µM | [7] 7.92 µM | [8] 33.3 µM
inactive: [2] | [3] | [9] | [5]

C[C@]12C=CC3=C4CCC(=O)C=C4CC[C@H]3[C@@H]1CC[C@@H]2O
inactive: [2] | [3] | [16] | [9] | [4] | [5] | [18] | [6]
active: [17] 16.1 µM | [10] 7.23 µM | [11] 6.42 µM | [7] 31 µM | [8] 118 µM

ClC1=C(Cl)C2(Cl)C3C(Cl)C=CC3C1(Cl)C2(Cl)Cl (stereo unspecified)
active: [7] 3.23 µM
inactive: [2] | [3] | [19] | [16] | [9] | [17] | [18] | [6] | [8]

ClC1=C(Cl)[C@]2(Cl)[C@H]3[C@H]([C@@H]4C=C[C@H]3C4)[C@@]1(Cl)C2(Cl)Cl
inactive: [2] | [3] | [9] | [4] | [5] | [6] | [12] | [13] | [8]
active: [7] 976 nM and 4.66 µM

CN(C)C(=O)Nc1ccc(Cl)cc1
active: [10] 21.7 µM
inactive: [2] | [3] | [19] | [16] | [9] | [4] | [5] | [17] | [18] | [11] | [6] | [12] | [13] | [14] | [8]

CC(C)COC(=O)c1ccccc1C(=O)OCC(C)C
inactive: [2] | [3] | [19] | [16] | [9] | [4] | [5] | [17] | [18] | [8]
active: [7] 2.53 µM | [12] 76.1 µM | [13] 33 µM | [14] 35.3 µM

CN(C)c1ccccc1
inactive: [2] | [3] | [9] | [4] | [5] | [8]
active: [10] 22.7 µM | [15] 23.7 µM

[As]#[In]
inactive: [2] | [3] | [9] | [4] | [5] | [6] | [8]

N#CC(Br)Br
inactive: [1] | [3] | [9] | [4] | [5] | [7] | [8]

C=CCc1ccc2c(c1)OCO2
inactive: [1] | [2] | [9] | [4] | [5] | [8]
active: [10] 36.4 µM | [11] 66.7 µM
